Source: PubChem BioAssay AID1159580 (chemical genetic matrix, 2015)
“And” between values parts separate entries of the source, which are not always exact repeats. Identical values can stand only once. Screen size: about 5,500 compounds; about 2,000 (36%) were called active. Inconclusive results (about 18%) are left out. No stated cut-off is given here; in the data, active means normalized growth mostly below about 0.91 (no sharp cut-off); inconclusive means no clear call, values can overlap the other calls; inactive means mostly above about 0.92. The list shows a part of the results.

Assay: chemical genetic growth profiling, strain panel (AID 1159580);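 further: tested at 20 µM; growth read once vehicle control cultures reached saturation at 30 °C; 1 = growth at the plate median or of vehicle wells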
Details: S. cerevisiae deletion strains, growth OD

Measured: normalized growth

C[C@H]1O[C@@H](O[C@H]2[C@@H](O)C[C@H](O[C@H]3[C@@H](O)C[C@H](O[C@H]4CC[C@]5(C)C6C[C@@H](O)[C@]7(C)[C@@H](C8=CC(=O)OC8)CC[C@]7(O)C6CC[C@@H]5C4)O[C@@H]3C)O[C@@H]2C)C[C@H](O)[C@@H]1O (stereo partly drawn)
inactive: locus YAL013W, strain DEP1, stronger effect = lower value 0.992 | locus YAL021C, strain ccr4, stronger effect = lower value 0.982 | locus YAL026C, strain drs2, stronger effect = lower value 1.01 | locus YAL030W, strain snc1, stronger effect = lower value 0.991 | locus YBL061C, strain skt5, stronger effect = lower value 0.99 | locus YBR009C, strain hhf1, stronger effect = lower value 1.08 | locus YBR021W, strain FUR4, stronger effect = lower value 1.01 | locus YBR023C, strain chs3, stronger effect = lower value 0.994 | locus YBR171W, strain sec66, stronger effect = lower value 0.984 | locus YBR229C, strain ROT2, stronger effect = lower value 1 | locus YBR231C, strain swc5, stronger effect = lower value 0.989 | locus YBR279W, strain paf1, stronger effect = lower value 0.996 | locus YCL011C, strain gbp2, stronger effect = lower value 0.967 | locus YCL016C, strain dcc1, stronger effect = lower value 0.992 | locus YCL029C, strain bik1, stronger effect = lower value 0.977 | locus YCL061C, strain MRC1, stronger effect = lower value 1.01 | locus YCL069W, strain vba3, stronger effect = lower value 0.991 | locus YCR088W, strain abp1, stronger effect = lower value 0.997 | locus YDL005C, strain med2, stronger effect = lower value 0.98 | locus YDL035C, strain GPR1, stronger effect = lower value 0.987 | locus YDL040C, strain nat1, stronger effect = lower value 0.999 | locus YDL074C, strain BRE1, stronger effect = lower value 0.982 | locus YDL101C, strain DUN1, stronger effect = lower value 1.01 | locus YDL134C, strain PPH21, stronger effect = lower value 1.03 | locus YDL185W, strain tfp1, stronger effect = lower value 0.955 | locus YDL192W, strain arf1, stronger effect = lower value 0.983 | locus YDR001C, strain nth1, stronger effect = lower value 0.982 | locus YDR069C, strain doa4, stronger effect = lower value 0.996 | locus YDR101C, strain arx1, stronger effect = lower value 0.982 | locus YDR137W, strain rgp1, stronger effect = lower value 0.978 | locus YDR150W, strain NUM1, stronger effect = lower value 0.991 | locus YDR159W, strain sac3, stronger effect = lower value 1.02 | locus YDR162C, strain NBP2, stronger effect = lower value 1.03 | locus YDR195W, strain ref2 0.987 | locus YDR297W, strain sur2, stronger effect = lower value 0.987 | locus YDR318W, strain mcm21, stronger effect = lower value 1 | locus YDR334W, strain swr1, stronger effect = lower value 0.957 | locus YDR335W, strain msn5, stronger effect = lower value 0.98 | locus YDR388W, stronger effect = lower value 0.984 | locus YDR392W, strain spt3, stronger effect = lower value 0.975 | locus YDR502C, strain sam2, stronger effect = lower value 1.01 | locus YEL003W, strain gim4, stronger effect = lower value 0.997 | locus YEL037C, strain rad23, stronger effect = lower value 1 | locus YEL061C, strain CIN8 (second series), stronger effect = lower value 0.992 | locus YEL061C, strain CIN8, stronger effect = lower value 1 | locus YER015W, strain faa2, stronger effect = lower value 1.01 | locus YER016W, strain bim1, stronger effect = lower value 0.987 | locus YER110C, stronger effect = lower value 0.961 | locus YER111C, strain swi4, stronger effect = lower value 1.01 | locus YER155C, strain BEM2 (second series), stronger effect = lower value 1.04 | locus YER155C, strain BEM2, stronger effect = lower value 0.986 | locus YER167W, strain BCK2, stronger effect = lower value 0.992 | locus YFR010W, strain ubp6, stronger effect = lower value 1 | locus YGL078C, strain dbp3, stronger effect = lower value 1 | locus YGL086W, strain mad1, stronger effect = lower value 0.969 | locus YGL167C, strain pmr1, stronger effect = lower value 0.998 | locus YGL173C, strain kem1, stronger effect = lower value 0.981 | locus YGL227W, strain vid30, stronger effect = lower value 0.99 | locus YGL240W, strain doc1, stronger effect = lower value 0.973 | locus YGL248W, strain PDE1, stronger effect = lower value 1.02 | locus YGL253W, strain hxk2, stronger effect = lower value 0.957 | locus YGR135W, strain pre9, stronger effect = lower value 1.01 | locus YGR252W, strain gcn5, stronger effect = lower value 1.09 | locus YHR013C, strain ard1, stronger effect = lower value 0.977 | locus YHR027C, strain rpn1, stronger effect = lower value 0.976 | locus YHR030C, strain SLT2, stronger effect = lower value 0.983 and 1.05 | locus YHR079C, strain IRE1 (second series), stronger effect = lower value 0.982 | locus YHR079C, strain IRE1, stronger effect = lower value 1.06 | locus YHR094C, strain hxt1, stronger effect = lower value 0.973 | locus YHR129C, strain ARP1, stronger effect = lower value 0.993 | locus YHR142W, strain chs7, stronger effect = lower value 0.964 | locus YHR200W, strain rpn10, stronger effect = lower value 0.97 | locus YIL066C, strain RNR3, stronger effect = lower value 1 | locus YIL073C, strain SPO22, stronger effect = lower value 0.937 | locus YIL125W, strain kgd1, stronger effect = lower value 0.941 | locus YIR030C, strain dcg1, stronger effect = lower value 0.99 | locus YJL092W, strain hpr5, stronger effect = lower value 0.996 | locus YJL095W, strain BCK1 (second series), stronger effect = lower value 0.976 | locus YJL095W, strain BCK1, stronger effect = lower value 1.02 and 1.06 | locus YJL115W, strain asf1, stronger effect = lower value 0.984 | locus YJL129C, strain trk1, stronger effect = lower value 0.979 | locus YJL134W, strain LCB3, stronger effect = lower value 0.985 | locus YJL154C, strain vps35, stronger effect = lower value 0.977 | locus YJL164C, strain tpk1, stronger effect = lower value 1.02 | locus YJL166W, strain qcr8, stronger effect = lower value 0.939 | locus YJL168C, strain set2, stronger effect = lower value 0.998 | locus YJL187C, strain SWE1 (second series), stronger effect = lower value 1.02 | locus YJL187C, strain SWE1, stronger effect = lower value 0.993
